This note sets out measurements from article PMC12820563, “FoxP3 forms a head-to-head dimer in vivo and stabilizes its multimerization on adjacent microsatellites”.

Whole data set: some 16,000 sequences, median “rpm ratio (pull-down/input)” near 0.5, cut for the highest 2% near 5.5. Many of the other results were omitted from the sample, so the highest values are more common in it than they were.

The target in the assay is T1, MBP-FoxP3dN (Mus musculus, UniProt Q99JB6 188-423).
T1 sequence: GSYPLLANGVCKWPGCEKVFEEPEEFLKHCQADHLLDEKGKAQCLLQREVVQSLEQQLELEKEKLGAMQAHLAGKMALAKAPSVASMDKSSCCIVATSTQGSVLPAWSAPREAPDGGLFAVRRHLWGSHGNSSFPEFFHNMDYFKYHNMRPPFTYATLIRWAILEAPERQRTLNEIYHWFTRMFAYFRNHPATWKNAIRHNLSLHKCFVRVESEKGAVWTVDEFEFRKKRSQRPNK
In words: PD-seq (MBP pull-down with sequencing); 20 mM Tris-HCl pH 7.5, 100 mM NaCl, 1.5 mM MgCl2, 0.4 uM protein, 0.1 uM dsDNA library, 30 min, room temperature, amylose pull-down; high values mean tight binding. The conditions noted are these: protein: recombinant; tags: His6-MBP; chain copies: 2; dsDNA, one strand shown. The gist of the method: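 E. coli-expressed mouse FoxP3 or FoxP1 fragment, N-terminus removed and tagged with His6-MBP, was used at 0.4 µM against 0.1 µM of a Klenow-filled degenerate double-stranded DNA library. After 30 min at room temperature in Tris pH 7.5 buffer with NaCl and MgCl2, complexes were pulled down on amylose resin and washed three times. Binding is pull-down over input reads-per-million enrichment from pooled replicates of the proteinase K-released, PCR-barcoded, Illumina-sequenced DNA.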
For the sequence “GATGATTGTTCTCCCAGCTGATGAATTTTTGTTATCGAGTAAACAAATTTTCCTAATCTTTCTGTTCAAGCGCCATCTAC”, the binding signal was 2.29 RPM ratio (pull-down/input).
The result for “GATGATTGTTCTCCCAGCTGATGAATTCCTCGACTCGAGTAAACAAATTTTCCTAATCTTTCTGTTCAAGCGCCATCTAC” reads 0.213 RPM ratio (pull-down/input); that for “GATGATTGTTCTCCCAGCTGATGAATTGCATTCGTCGAGTAAACAAATTTTCCTAATCTTTCTGTTCAAGCGCCATCTAC”, 3.88 RPM ratio (pull-down/input); that for “GATGATTGTTCTCCCAGCTGATGAATTATTAGCTTCGAGTAAACAAATTTTCCTAATCTTTCTGTTCAAGCGCCATCTAC”, 0.671 RPM ratio (pull-down/input).
In the case of “GATGATTGTTCTCCCAGCTGATGAATTAAAGTGTTCGAGTAAACAAATTTTCCTAATCTTTCTGTTCAAGCGCCATCTAC” it was 0.592 RPM ratio (pull-down/input).
As for “GATGATTGTTCTCCCAGCTGATGAATTAAGTCCGTCGAGTAAACAAATTTTCCTAATCTTTCTGTTCAAGCGCCATCTAC”, the binding signal was 0.307 RPM ratio (pull-down/input).
In the case of “GATGATTGTTCTCCCAGCTGATGAATTTGTATACTCGAGTAAACAAATTTTCCTAATCTTTCTGTTCAAGCGCCATCTAC” it was 7.1 RPM ratio (pull-down/input); in that of “GATGATTGTTCTCCCAGCTGATGAATTTTGCATTTCGAGTAAACAAATTTTCCTAATCTTTCTGTTCAAGCGCCATCTAC”, 6.44 RPM ratio (pull-down/input).
For the sequence “GATGATTGTTCTCCCAGCTGATGAATTTGTTGGTTCGAGTAAACAAATTTTCCTAATCTTTCTGTTCAAGCGCCATCTAC”, the binding signal is 7.67 RPM ratio (pull-down/input).
The result for “GATGATTGTTCTCCCAGCTGATGAATTCGACGCATCGAGTAAACAAATTTTCCTAATCTTTCTGTTCAAGCGCCATCTAC” reads 0.992 RPM ratio (pull-down/input); that for “GATGATTGTTCTCCCAGCTGATGAATTGTGTGTTTCGAGTAAACAAATTTTCCTAATCTTTCTGTTCAAGCGCCATCTAC”, 4.97 RPM ratio (pull-down/input).
Turning to “GATGATTGTTCTCCCAGCTGATGAATTCTATTAATCGAGTAAACAAATTTTCCTAATCTTTCTGTTCAAGCGCCATCTAC”, the binding signal is 0.561 RPM ratio (pull-down/input).
For “GATGATTGTTCTCCCAGCTGATGAATTACTCCACTCGAGTAAACAAATTTTCCTAATCTTTCTGTTCAAGCGCCATCTAC”, the binding signal is 0.339 RPM ratio (pull-down/input).
In the case of “GATGATTGTTCTCCCAGCTGATGAATTTGCCATTTCGAGTAAACAAATTTTCCTAATCTTTCTGTTCAAGCGCCATCTAC” it was 2.91 RPM ratio (pull-down/input); in that of “GATGATTGTTCTCCCAGCTGATGAATTAACTGTGTCGAGTAAACAAATTTTCCTAATCTTTCTGTTCAAGCGCCATCTAC”, 0.556 RPM ratio (pull-down/input).
The result for “GATGATTGTTCTCCCAGCTGATGAATTGAGTGCCTCGAGTAAACAAATTTTCCTAATCTTTCTGTTCAAGCGCCATCTAC” reads 0.963 RPM ratio (pull-down/input).
In the case of “GATGATTGTTCTCCCAGCTGATGAATTCGCGCATTCGAGTAAACAAATTTTCCTAATCTTTCTGTTCAAGCGCCATCTAC” it was 7.06 RPM ratio (pull-down/input); in that of “GATGATTGTTCTCCCAGCTGATGAATTCCTGAAATCGAGTAAACAAATTTTCCTAATCTTTCTGTTCAAGCGCCATCTAC”, 0.237 RPM ratio (pull-down/input); in that of “GATGATTGTTCTCCCAGCTGATGAATTTGCATTGTCGAGTAAACAAATTTTCCTAATCTTTCTGTTCAAGCGCCATCTAC”, 5.29 RPM ratio (pull-down/input).
As for “GATGATTGTTCTCCCAGCTGATGAATTGATCAAGTCGAGTAAACAAATTTTCCTAATCTTTCTGTTCAAGCGCCATCTAC”, the binding signal was 0.245 RPM ratio (pull-down/input).
In the case of “GATGATTGTTCTCCCAGCTGATGAATTAAGACGGTCGAGTAAACAAATTTTCCTAATCTTTCTGTTCAAGCGCCATCTAC” it was 0.236 RPM ratio (pull-down/input).
The result for “GATGATTGTTCTCCCAGCTGATGAATTTTTGCTTTCGAGTAAACAAATTTTCCTAATCTTTCTGTTCAAGCGCCATCTAC” reads 0.978 RPM ratio (pull-down/input).
In the case of “GATGATTGTTCTCCCAGCTGATGAATTCTGTTAATCGAGTAAACAAATTTTCCTAATCTTTCTGTTCAAGCGCCATCTAC” it was 1.25 RPM ratio (pull-down/input); in that of “GATGATTGTTCTCCCAGCTGATGAATTTGCAGCATCGAGTAAACAAATTTTCCTAATCTTTCTGTTCAAGCGCCATCTAC”, 1.6 RPM ratio (pull-down/input).
With “GATGATTGTTCTCCCAGCTGATGAATTTACTTTCTCGAGTAAACAAATTTTCCTAATCTTTCTGTTCAAGCGCCATCTAC”, the binding signal is 1.32 RPM ratio (pull-down/input).
Turning to “GATGATTGTTCTCCCAGCTGATGAATTTGCATTCTCGAGTAAACAAATTTTCCTAATCTTTCTGTTCAAGCGCCATCTAC”, the binding signal is 6.29 RPM ratio (pull-down/input).
The result for “GATGATTGTTCTCCCAGCTGATGAATTCGTGGCATCGAGTAAACAAATTTTCCTAATCTTTCTGTTCAAGCGCCATCTAC” reads 1.13 RPM ratio (pull-down/input); that for “GATGATTGTTCTCCCAGCTGATGAATTACAACTCTCGAGTAAACAAATTTTCCTAATCTTTCTGTTCAAGCGCCATCTAC”, 0.948 RPM ratio (pull-down/input); that for “GATGATTGTTCTCCCAGCTGATGAATTCGAGCATTCGAGTAAACAAATTTTCCTAATCTTTCTGTTCAAGCGCCATCTAC”, 4.97 RPM ratio (pull-down/input).
“GATGATTGTTCTCCCAGCTGATGAATTGTTGTGTTCGAGTAAACAAATTTTCCTAATCTTTCTGTTCAAGCGCCATCTAC”: the binding signal was 6.09 RPM ratio (pull-down/input).
Turning to “GATGATTGTTCTCCCAGCTGATGAATTGGAAGCATCGAGTAAACAAATTTTCCTAATCTTTCTGTTCAAGCGCCATCTAC”, the binding signal is 0.654 RPM ratio (pull-down/input).
Turning to “GATGATTGTTCTCCCAGCTGATGAATTAATGCATTCGAGTAAACAAATTTTCCTAATCTTTCTGTTCAAGCGCCATCTAC”, the binding signal is 6.89 RPM ratio (pull-down/input).
The result for “GATGATTGTTCTCCCAGCTGATGAATTCCCCGCATCGAGTAAACAAATTTTCCTAATCTTTCTGTTCAAGCGCCATCTAC” reads 0.735 RPM ratio (pull-down/input).
